Sampled rows, rich in hits. Any-hit rate of the full collection: about 4%.
UGM FP inh: Mtb UDP-galactopyranose mutase inhibition | P9WIQ1 | purified UGM, fluorescence polarization probe displacement | inhibition, % at 10 µM | actives 0.06% (n = 320,000) | AID 504406; in the data active = inhibition above about 10%, passing the limit was not always enough
GDH-TPI counter-1: GDH-TPI coupled enzyme inhibition counter-screen; GDH-TPI coupled enzyme counterscreen, NADH absorbance; inhibition, % at 4.8 µM; actives 1.2% (n = 360,000); in the data active = inhibition above about 30%
Mtb betalactam: beta-lactam sensitization of Mtb H37Rv. M. tuberculosis H37Rv growth with meropenem, percent inhibition. actives 0.27% (n = 330,000). inhibition, % at 25 µM. AID 434955; call rule not given here;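 also: growth measured after seven days incubation then overnight dye step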
Rv3671c inh: inhibits the M. tuberculosis serine protease Rv3671c | P9WHR9 | actives 0.048% (n = 320,000) | inhibition, % at 5.96 µM | AID 2606; in the data active = inhibition above about 38%;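 also: extracellular domain of Rv3671c used as enzyme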
RecA intein inh: inhibitors of M. tuberculosis RecA intein splicing. P9WHJ3. cell-free RecA intein splicing, fluorescence. inhibition, % (no concentration beside the values). actives 0.75% (n = 290,000); in the data active = inhibition above about 30%
Mtb FBA inh: Mtb fructose-bisphosphate aldolase inhibition; P9WQA3; purified M. tuberculosis FBA, fluorescence read-out; inhibition, % at 1 µM; actives 2.3% (n = 360,000); AID 588726
Target sequence (P9WQA3 whole entry, looked up): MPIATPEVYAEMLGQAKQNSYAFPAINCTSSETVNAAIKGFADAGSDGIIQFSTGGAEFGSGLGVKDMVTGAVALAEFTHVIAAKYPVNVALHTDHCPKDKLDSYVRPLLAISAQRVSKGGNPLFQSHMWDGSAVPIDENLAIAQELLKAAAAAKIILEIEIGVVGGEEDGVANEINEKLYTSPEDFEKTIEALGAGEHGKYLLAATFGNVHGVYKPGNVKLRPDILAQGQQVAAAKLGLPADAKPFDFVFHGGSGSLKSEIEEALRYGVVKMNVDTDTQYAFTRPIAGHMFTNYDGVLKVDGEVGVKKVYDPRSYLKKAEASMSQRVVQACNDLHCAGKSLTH
Mtb FBA confirm: Mtb FBA inhibition, confirmed | shares compounds with Mtb FBA inh | purified M. tuberculosis FBA, fluorescence read-out | inhibition, % at 1 µM | actives 78% (n = 5,600) | AID 651616
GDH-TPI counter-2: GDH-TPI inhibition counter-screen for FBA inhibitors; shares compounds with Mtb FBA inh; actives 81% (n = 5,600); inhibition, % at 1 µM; AID 652141; GDH-TPI coupled enzyme counterscreen, fluorescence; in the data active = inhibition above about 10%
Large screens that a line does not name were inactive (follow-up assays come after a bar, where shown). Rule as the data show it, unless noted: active = inhibition above about 27%; inactive = the rest.

COc1ccc2c(COC(=O)c3n[nH]c4ccccc34)cc(=O)oc2c1	Mtb FBA inh 34.5 | Mtb FBA confirm 123.8 | GDH-TPI counter-2 106.6
Cc1cc(C)n2nc(NCc3ccccc3)nc2n1	Mtb FBA inh 55 | Mtb FBA confirm inactive | GDH-TPI counter-2 inactive
Cc1ncc(CO)c(CO)c1O	none
CCOC(=O)c1cc(-c2ccc(OC)cc2)nc2c1c(C)nn2CCC#N	GDH-TPI counter-1 31, Mtb FBA inh 31 | Mtb FBA confirm 76 | GDH-TPI counter-2 60
F[B-](F)(F)c1cc2ccccc2s1	none (no result: UGM FP inh, Mtb betalactam, Rv3671c inh, RecA intein inh)
CCOC(=O)c1cc(-c2ccc(C)cc2)nc2nc(SC)[nH]c(=O)c12	Mtb FBA inh 40 | Mtb FBA confirm 151 | GDH-TPI counter-2 159
CC1=CC=CC2=NC(=O)CC(C)(C(=O)N(CC(=O)NC3CCCC3)Cc3ccc(Cl)cc3)N12 (stereo not given)	Mtb FBA inh 106 | Mtb FBA confirm active | GDH-TPI counter-2 active
COCc1cc(=O)n2[nH]c(-c3ccccc3)cc2n1	Mtb FBA inh 33 | Mtb FBA confirm active | GDH-TPI counter-2 active
C=CCNc1cnn(-c2ccc(C)cc2)c(=O)c1Sc1ccc(C)cc1	Mtb FBA inh 41 | Mtb FBA confirm 56 | GDH-TPI counter-2 47
COc1ccc(CCn2c(=N)c(C(=O)NCc3ccco3)cc3c(=O)n4ccccc4nc32)cc1OC	none (no result: UGM FP inh, Mtb betalactam, Rv3671c inh, RecA intein inh)
N#C/C(=C\c1c(N2CCCCCC2)nc2ccccn2c1=O)C(N)=O	none
O=C(COc1ccccc1Cl)NC(=S)Nc1ccccc1N1CCCC1	none
CCCCNc1c(-c2ccc(SC(C)CC)cc2)nc2ccccn12 (stereo not given)	Mtb FBA inh 57 | Mtb FBA confirm 83 | GDH-TPI counter-2 72
CC[C@@H](C)[C@H](NC(=O)Cc1c(C)c2c(cc(C)c3c(C)coc32)oc1=O)C(=O)O	Mtb FBA inh 64 (no result: Rv3671c inh) | Mtb FBA confirm 112 | GDH-TPI counter-2 94
CN(C)CCNC(=O)c1c(NC(=O)c2ccccc2)sc2c1CCCC2	Mtb FBA inh 40 | Mtb FBA confirm 114 | GDH-TPI counter-2 109
Cc1ccc(C(C(=O)NCC2CCCO2)N(C(=O)c2snc(C(N)=O)c2N)c2ccccc2F)o1 (stereo not given)	Mtb FBA inh 33.2 | Mtb FBA confirm 58.8 | GDH-TPI counter-2 39.2
Cc1cc(OC(C)C(=O)NCCCn2ccnc2)c2c(C)cc(=O)oc2c1 (stereo not given)	Mtb FBA inh 96 | Mtb FBA confirm active | GDH-TPI counter-2 active
COc1ccc(CNC(=O)COC(=O)c2ccc(OCC3CCCO3)cc2)cc1 (stereo not given)	none (no result: RecA intein inh)
Cc1csc2ncc(C(=O)NCc3ccco3)c(=O)n12	Mtb FBA inh 35 | Mtb FBA confirm 124 | GDH-TPI counter-2 115
CCC1(C2=CCCCC2)C(=O)NC(=S)N=C1N (stereo not given)	none (no result: UGM FP inh, Mtb betalactam, Rv3671c inh, RecA intein inh)
CCOc1ccc(N(C(=O)c2snc(C(N)=O)c2N)C(C(=O)NCC2CCCO2)c2ccc(C)o2)cc1 (stereo not given)	none (no result: UGM FP inh, Mtb betalactam, Rv3671c inh)
COc1ccccc1CNC(=O)COC(=O)c1nccnc1N	Mtb FBA inh 48 | Mtb FBA confirm inactive | GDH-TPI counter-2 inactive
Cc1cccc2c1-c1sc(C(=O)N3CCc4ccccc4C3)cc1CO2	Mtb FBA inh 41 | Mtb FBA confirm 59 | GDH-TPI counter-2 41
O=C(Cc1cccs1)Nc1ccc(-c2nnc(-c3ccccc3)o2)cc1	none
O=C(Nc1ccccc1)c1ccccc1NC(=O)c1ccccc1[N+](=O)[O-]	none (no result: RecA intein inh)
CC1=C(C(=O)OCCCBr)C(c2ccc3c(c2)OCO3)NC(=O)N1 (stereo not given)	none
COc1cccc(C(=O)Nc2cc(C)nn2-c2ccccc2)c1OC	none
COc1ccc(-c2cc(C(F)(F)F)n3nc(C(=O)NCc4ccco4)cc3n2)cc1	GDH-TPI counter-1 34, Mtb FBA inh 47 | Mtb FBA confirm 106 | GDH-TPI counter-2 80
O=C(N/N=C/c1ccc([N+](=O)[O-])o1)c1ccc(NS(=O)(=O)c2cccs2)cc1	none
